Data on 16 compounds can be found in paper PMC5540273 (PLoS ONE, 2017).

Among the test systems are RIOK1; RIOK2; RIOK3; RIPK1; RIPK2; RIPK4; RIPK5; ROCK1; ROCK2; ROS1.
Common to all, as to settings: concentration: 1 μM,replicates: in singlicate; n = 1
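Also: KINOMEscan kinase panel screen.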

As for `Cl.c1ccc(Oc2ccc(Nc3ccnc4cc(-c5ccc(CN6CCNCC6)o5)ccc34)cc2)nc1` [GW567142], the “%Inh” value in the experiment with RIOK1 was 0%; in the experiment with RIOK2, 0%; in the experiment on RIOK3, 0%; in the experiment on RIPK1, 0%; in the experiment with RIPK2, 95.5%; with RIPK4, 0%. In addition, the “%Inh” value was 4% in the experiment with RIPK5, 5% with ROCK1, 32% with ROCK2 and 0% with ROS1.

`Cl.Nc1n[nH]c2cc(-c3ccccn3)ccc12` [GSK2189892]: the “%Inh” value in the experiment with RIOK1 is given as 47%; in the experiment on RIOK2, 0%; in the experiment on RIOK3 it was 24%; in the experiment on RIPK1, 0%; in the experiment with RIPK2, 0%; in the experiment on RIPK4, 4%. Also, the “%Inh” value in the experiment with RIPK5 is listed as 6%; in the experiment with ROCK1, 0%; in the experiment on ROCK2 it was 5%; in the experiment on ROS1 it was 12%.

Take `c1ccc(Oc2ccc(Nc3ccnc4ccc(-c5ccccn5)cc34)cc2)cc1` [GW407034]: the “%Inh” value with RIOK1 was 16%; in the experiment with RIOK2, 5%; with RIOK3, 0%; in the experiment with RIPK1, 0%; in the experiment with RIPK2 it was 95.7%; in the experiment on RIPK4 it was 16%. In addition, the “%Inh” value in the experiment with RIPK5 came out at 31%; with ROCK1, 11%; with ROCK2, 0%; in the experiment with ROS1 it was 10%.

Regarding `CSc1nccc(-c2c(-c3ccc(F)cc3)ncn2CCCN2CCOCC2)n1.Cl` [SB-217146], the “%Inh” value in the experiment on RIOK1 was 0%; in the experiment with RIOK2 it was 0%; in the experiment on RIOK3 it was 0%; in the experiment with RIPK1 it was 0%; in the experiment on RIPK2 it was 0%; with RIPK4 it was 3%. The “%Inh” value with RIPK5 is recorded as 33%; with ROCK1, 40%; with ROCK2, 10%; with ROS1, 0%.

As to `CN1CCN(CCNc2nc3cc(Oc4ccc(NC(=O)Nc5cc(C(F)(F)F)ccc5F)cc4)ccc3[nH]2)CC1.Cl.Cl` [GW768504], the “%Inh” value in the experiment on RIOK1 is 0%; in the experiment on RIOK2, 0%; with RIOK3, 8%; in the experiment on RIPK1, 2%; in the experiment on RIPK2, 1%; with RIPK4 it was 0%. Moreover, the “%Inh” value with RIPK5 was determined as 3%; in the experiment with ROCK1 it was 48%; with ROCK2 it was 0%; in the experiment on ROS1, 16%.

On to `COc1ccc(Nc2nccc(N3CCC(NC(=O)c4cccc(C#N)c4)C3)n2)cc1` (stereo not shown) [GSK1379730], for which the “%Inh” value came to 34% with RIOK1; 0% with RIOK2; 5% with RIOK3; 0% in the experiment with RIPK1; 0% in the experiment with RIPK2; 0% in the experiment on RIPK4. Further, the “%Inh” value in the experiment with RIPK5 stood at 0%; with ROCK1, 25%; in the experiment with ROCK2, 14%; in the experiment on ROS1, 23%.

For the compound `C[C@@H]1CCN(C(=O)N2CCCC2)C[C@@H]1N(C)c1ncnc2[nH]ccc12`, the “%Inh” value in the experiment on RIOK1 is given as 0%; with RIOK2, 0%; in the experiment on RIOK3, 2%; in the experiment with RIPK1, 0%; in the experiment with RIPK2, 0%; with RIPK4, 13%. Further, the “%Inh” value with RIPK5 amounted to 24%; with ROCK1, 43%; in the experiment with ROCK2, 67%; with ROS1, 23%.

For the compound `O=C(Nc1ccc(Oc2ccc3nc(NC(=O)C4CC4)cn3n2)c(F)c1)c1cccn(-c2ccccc2)c1=O`, the “%Inh” value is 13% in the experiment on RIOK1; 0% in the experiment with RIOK2; 31% with RIOK3; 80% in the experiment on RIPK1; 4% in the experiment on RIPK2; 0% in the experiment with RIPK4. For the same compound, the “%Inh” value in the experiment on RIPK5, in the experiment on ROCK1, with ROCK2 and with ROS1 was 0% throughout.

Turning to `C[C@@H](Oc1cc(-n2cnc3cc(-c4ccncc4)ccc32)sc1C(N)=O)c1ccccc1Cl` [GSK479719], the “%Inh” value is on record as 94.1% with RIOK1; 9% in the experiment with RIOK2; 100% with RIOK3; 0% with RIPK1; 17% with RIPK2; 8% in the experiment with RIPK4. The “%Inh” value is recorded as 37% in the experiment with RIPK5, 3% in the experiment on ROCK1, 49% in the experiment on ROCK2 and 8% in the experiment with ROS1.

As to `CN1CCN(CCCNc2nccc(-c3c(-c4ccc(F)cc4)nn4cc(C(N)=O)ccc34)n2)CC1` [GW622475], the “%Inh” value in the experiment on RIOK1 came out at 46%; in the experiment with RIOK2, 27%; with RIOK3, 36%; in the experiment with RIPK1 it was 10%; in the experiment on RIPK2, 85%; with RIPK4, 28%. Besides, the “%Inh” value in the experiment with RIPK5 is on record as 0%; with ROCK1, 0%; with ROCK2, 20%; in the experiment on ROS1 it was 4%.

As to `O=C(NOCC1CC1)c1cc(Br)c(F)c(F)c1Nc1ccc(I)cc1Cl`, the “%Inh” value in the experiment on RIOK1, in the experiment on RIOK2, in the experiment on RIOK3, in the experiment on RIPK1, in the experiment with RIPK2 and in the experiment with RIPK4 was 0% each time. Also, the “%Inh” value with RIPK5, with ROCK1, in the experiment on ROCK2 and with ROS1 was 0% throughout.

Turning to `O=C(Nc1cccc(C(F)(F)F)c1)c1cccc(Oc2ccc3nccn3n2)c1`, the “%Inh” value is given as 0% in the experiment on RIOK1; 0% in the experiment with RIOK2; 15% in the experiment on RIOK3; 1% in the experiment on RIPK1; 0% in the experiment on RIPK2; 17% with RIPK4. Also, the “%Inh” value with RIPK5 was determined as 7%; in the experiment on ROCK1 it was 33%; in the experiment with ROCK2 it was 22%; in the experiment on ROS1, 6%.

As to `Cc1cccc(-c2nc(Nc3ccncc3)c3sccc3n2)n1` [GW869641], the “%Inh” value in the experiment on RIOK1 is listed as 35%; with RIOK2 it was 42%; in the experiment with RIOK3, 28%; in the experiment on RIPK1 it was 0%; in the experiment on RIPK2 it was 62%; with RIPK4, 42%. Further, the “%Inh” value came to 25% with RIPK5, 27% in the experiment with ROCK1, 38% with ROCK2 and 21% with ROS1.

Regarding `CC(=O)c1c(-c2ccncc2)[nH]c(-c2ccncc2)c1C` [GW493036], the “%Inh” value is 17% in the experiment with RIOK1; 14% in the experiment on RIOK2; 0% in the experiment on RIOK3; 0% with RIPK1; 14% in the experiment on RIPK2; 0% in the experiment with RIPK4. Further, the “%Inh” value in the experiment with RIPK5 is 0%; in the experiment with ROCK1, 46%; in the experiment on ROCK2 it was 27%; in the experiment with ROS1 it was 0%.

On to `CN(c1ccc2c(c1)nc(NCc1ccc(F)cc1)n2C)c1ccnc(Nc2ccc(CS(C)(=O)=O)cc2)n1.Cl` [GW813244], for which the “%Inh” value in the experiment on RIOK1 is reported as 1%; in the experiment with RIOK2 it was 21%; with RIOK3, 17%; with RIPK1, 99.8%; in the experiment with RIPK2, 25%; in the experiment on RIPK4 it was 24%. The “%Inh” value with RIPK5 came to 50%; with ROCK1, 0%; in the experiment with ROCK2 it was 42%; in the experiment with ROS1 it was 57%.

As for `CS(=O)c1ccc(-c2coc3ccc(-c4n[nH]c(=O)o4)cc23)cc1` (stereo not shown), the “%Inh” value in the experiment with RIOK1 is listed as 15%; in the experiment on RIOK2, 37%; with RIOK3 it was 0%; in the experiment with RIPK1, 0%; with RIPK2 it was 0%; with RIPK4 it was 0%. In addition, the “%Inh” value in the experiment on RIPK5 was 0%; in the experiment with ROCK1, 32%; in the experiment with ROCK2, 0%; with ROS1 it was 0%.
